This is a sample that favours compounds with a hit; in the whole collection about 31% have one here.
PLAP act: human PLAP activation; P05187; purified PLAP enzyme, luminescent substrate read-out; hits give high values; activation fold at 20 µM; actives 1.2% (n = 96,000); AID 696; in the data active means activation fold above about 2
Target sequence (P05187 whole entry, looked up): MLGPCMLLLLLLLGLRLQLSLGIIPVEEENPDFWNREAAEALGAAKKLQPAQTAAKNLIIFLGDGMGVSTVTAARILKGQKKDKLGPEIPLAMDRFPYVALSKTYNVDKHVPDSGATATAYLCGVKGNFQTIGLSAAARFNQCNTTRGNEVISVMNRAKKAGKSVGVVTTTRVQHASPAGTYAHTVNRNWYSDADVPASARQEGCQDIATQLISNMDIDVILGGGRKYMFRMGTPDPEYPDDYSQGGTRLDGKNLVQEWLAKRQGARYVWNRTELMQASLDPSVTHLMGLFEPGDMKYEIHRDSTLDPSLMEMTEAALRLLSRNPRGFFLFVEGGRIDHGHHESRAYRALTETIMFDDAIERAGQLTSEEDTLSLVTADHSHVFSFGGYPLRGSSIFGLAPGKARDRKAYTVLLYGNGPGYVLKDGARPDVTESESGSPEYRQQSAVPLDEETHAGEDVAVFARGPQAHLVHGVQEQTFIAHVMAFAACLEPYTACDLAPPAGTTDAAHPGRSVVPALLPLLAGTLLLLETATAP
CYP2C9 inh: blocks human cytochrome P450 2C9; P11712; CYP2C9 Supersomes, luciferin-H conversion, luminescence; inhibition, % at 5 µM; actives 20% (n = 96,000); AID 777;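 active means blocking of liver enzyme CYP2C9 beyond about 50% at 5 µM, limit read from the data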
CYP2C9 activ: activators of human CYP2C9 | recombinant CYP2C9, luciferin-H conversion, luminescence; hits give high values; factor 1 = untreated enzyme, 0 = blocked | activation factor at 5 µM | actives 1.4% (n = 96,000) | P11712;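 active means activation factor of 2 or more for CYP2C9 at a 5 µM dose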;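 further: 0 = sulfaphenazole-blocked wells and 1 = vehicle-only wells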
CYP2C19 act: activators of human cytochrome P450 2C19 | P33261 | recombinant CYP2C19, luciferin-H EGE luminescence; hits give high values; 0 = fully inhibited enzyme, 1 = untreated enzyme | activation factor at 5 µM | 96,000 tested, under 10 active;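 active means activation factor of at least 2 at 5 µM in the primary screen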;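 further: 0 = wells with 2.5 mM tranylcypromine and 1 = vehicle-only wells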
CYP2C19 inhib: blocks human cytochrome P450 2C19; P33261; CYP2C19 Supersomes, luciferin-H EGE luminescence, 30 min; inhibition, % at 5 µM; actives 21% (n = 96,000); AID 778;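 active means CYP2C19 inhibition above a set limit at 5 µM in the primary screen, cut at about 50% in these data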;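 further: plate controls were negative control wells for no effect and 2.5 mM tranylcypromine positive control for full effect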
Active calls of the source: *; . = not tested or not shown.

SMILES	PLAP act	CYP2C9 inh	CYP2C9 activ	CYP2C19 act	CYP2C19 inhib
S=c1[nH]nc(Cc2ccccc2)n1Cc1ccco1	2.1*	39.2	0.6	0.3	71.3*
CCOC(=O)C1CCCN(S(=O)(=O)c2cn(C)c(=O)n(C)c2=O)C1 (configuration not stated)	0.9	16.2	0.8	0.2	78.5*
Cc1cccc(Cn2c(=O)n(Cc3ccco3)c(=O)c3ccccc32)c1	0.9	62.5*	0.4	0.9	9.0
Cc1cccc(-c2noc(CN(C(C)C)S(=O)(=O)c3ccc(F)cc3)n2)c1	1	-13.5	1.1	0.7	26.7
COc1ccc(CCNc2ncnc3[nH]ncc23)cc1OC	2*	25.3	0.7	0.7	29.6
Cc1ccsc1/C=N/NC(=O)c1sccc1C	0.9	9.0	0.9	0.9	9.9
CCOC(=O)c1oc2cccc(O)c2c1CN1CCOCC1	1.5	36.8	0.6	0.4	60.3*
CC(C)(C)NC(=O)CSc1n[nH]c(=O)n1-c1ccccc1	1	17.1	0.8	0.8	19.8
COc1ccc(NC(=O)COC(=O)c2cnccn2)cc1Cl	0.9	-9.9	1.1	1.1	-6.5
Cc1nnc(-n2cnc3ccccc32)c2ccccc12	0.9	-10.8	1.1	1	-3.9
COc1ccc(C(=O)Oc2cccnc2)cc1	0.9	18.1	0.8	0.7	32.6
Nc1nc(-c2cccc(NS(=O)(=O)c3ccccc3)c2)cs1	1.1	95.4*	0	0	98.7*
Cc1cc(C)nc(SCc2nc(N)nc(-c3ccccc3O)n2)n1	1.3	35.8	0.6	0.1	85.1*
CC1(C)NC(=O)N(CC(O)COc2ccc(-c3ccc(C#N)cc3)cc2)C1=O (configuration not stated)	0.8	-5.1	1.1	0.9	9.6
N#Cc1cc2c(nc1SCc1ccncc1)CCC2	1.1	86.9*	0.1	0	100.0*
Cc1nn(Cc2c(F)c(F)c(F)c(F)c2F)c(C)c1NC(=O)c1ccc(COc2ccccc2Cl)cc1	1	0.4	1	1	-2.3
O=C(CSc1ncccn1)NCc1ccccc1	1	-14.0	1.1	0.6	35.7
COc1ccc(C(=O)Cn2c(=O)c(CCC(=O)O)nn3c4ccccc4nc23)cc1OC	1.3	-8.9	1.1	1.1	-12.7
CCCc1[nH][nH]c(=O)c1C(c1ccccc1)C(C#N)C#N (configuration not stated)	1.8	62.3*	0.4	0.4	57.6*
NCCc1nnc(SCC(N)=O)o1	0.9	-3.7	1	1	-4.9
CCOC(=O)c1nnn(-c2nonc2N)c1CSc1ccccn1	0.8	56.1*	0.4	0.8	19.6
CCc1nc2ccccc2c(C(=O)OCCN2C(=O)c3ccccc3C2=O)c1C	1.1	57.1*	0.4	0.2	76.2*
Cc1cc(Cl)ccc1OCC(=O)Nc1ccccc1CO	0.7	25.4	0.7	0.4	57.9*
CCOC(=O)C(O)(C1C(=O)CC(C)(C)CC1=O)C(F)(F)F (configuration not stated)	1.1	93.3*	0.1	1	-0.2
CCC1S/C(=C(\C#N)C(=O)NCc2ccco2)N(c2ccc(Br)cc2)C1=O (configuration not stated)	1.4	51.3*	0.5	0.6	42.6
SMILES	PLAP act	CYP2C9 inh	CYP2C9 activ	CYP2C19 act	CYP2C19 inhib
Cc1ccc(/C=N\NC(=O)C2COc3cc4ccccc4cc3O2)o1 (configuration not stated)	1.3	.	.	.	.
COc1ccc(CN2CC(C(=O)NCCc3ccc(C)cc3)CC2=O)cc1 (configuration not stated)	1.1	31.6	0.7	0.6	39.1
Cc1c(C(=O)O)[nH]c2c1C(=O)CC(c1ccccc1)C2 (configuration not stated)	1.3	-7.6	1.1	1.2	-16.2
O=[N+]([O-])c1ccc(N2CCN(S(=O)(=O)c3ccccc3)CC2)cc1NCCN1CCOCC1	1.2	70.1*	0.3	0.5	54.8*
CC(C)OCCCN1CN(S(=O)(=O)c2ccccc2)c2nc3ccccc3nc21	1.7	97.5*	0	0.1	85.2*
Cc1nc(SCC(=O)c2ccccc2)n[nH]1	2.2*	52.2*	0.5	0.6	37.6
CSc1cccc(NC(=O)COc2cccc3ccccc23)c1	1	-121.4	2.2*	0.7	29.9
O=C(CCCOc1ccccc1)N1CCN(c2ccc(F)cc2)CC1	1.2	24.3	0.8	0.2	77.4*
CC12C=CC3(CN(Cc4ccccc4)C(=O)C3C1C(=O)NCc1ccco1)O2 (configuration not stated)	1.1	2.1	1	1	-2.0
O=C(Nc1ccc(F)cc1)N1CCn2c(nc3ccccc32)C1	0.9	9.1	0.9	0.6	35.2
COc1cc(NS(=O)(=O)c2ccc(NC(C)=O)cc2)ncn1	0.8	2.7	1	0.9	8.3
Nc1cc(C(=O)O)ccc1N1CCCCCC1	0.8	-10.6	1.1	1.1	-5.4
COc1ccccc1Nc1ncnc2nc[nH]c12	2*	-9.6	1.1	1	-3.3
CC(NC(=O)c1ccc(N2CCCC2=O)cc1)c1ccccc1 (configuration not stated)	1	5.5	0.9	1	-2.1
CSc1nc2ccccc2cc1/C=C(\C#N)c1cccc(Cl)c1	1.1	-8.9	1.1	1.1	-6.9
Cn1cc(S(=O)(=O)Nc2ccc(Br)cc2F)c(=O)n(C)c1=O	1.2	63.4*	0.4	0.6	42.5
Cc1nc2nc(-c3ccccc3)cc(=O)n2[nH]1	1.1	20.0	0.8	0.6	38.9
COc1ccccc1NC(=O)c1cc2n(n1)C(C(F)(F)F)CC(c1ccc3c(c1)OCO3)N2 (configuration not stated)	1.3	75.1*	0.2	0.2	81.3*
O=C(CNC(=O)c1ccco1)OCC(=O)c1ccc2ccccc2c1	0.9	0.9	1	1.1	-5.6
CC(CCc1ccco1)NC(=O)c1cc2c(-c3ccccc3F)nn(C)c2s1 (configuration not stated)	1.6	93.0*	0.1	0.2	78.4*
Cc1cccc(N2CCN(C(=O)C3CCN(c4nnc(-n5cccc5)s4)CC3)CC2C)c1 (configuration not stated)	1.5	36.7	0.6	0.7	33.9
Cc1cccc2cc(C(c3nnnn3CC3CCCO3)N3CCOCC3)c(=O)[nH]c12 (configuration not stated)	1.1	-4.2	1	1	-4.1
COc1ccc(OC)c(/C=N/NC(=O)CCCC(=O)Nc2cccc(Br)c2)c1	1.3	75.4*	0.2	0.7	35.0
Cc1cccc(-n2c(CCCN3C(=O)c4ccccc4C3=O)nc3ccccc3c2=O)n1	1	39.3	0.6	0.5	51.8*

High-throughput results (PubChem)
